In PubChem BioAssay (EPA / NIEHS) one finds outcome and AC50 data, which are given here for 40 compounds.

The source made the active and inactive calls. The calls were made as follows: active = hit-call score of the fitted dose curve at least 0.9, where 1 is the maximum; inactive = score below 0.9.

Read-out in the experiment: Cyclin D1 (CCND1), CCND1 (gene 595)
In words: LTEA_HepaRG_CCND1: Life Technologies and Expression Analysis (LTEA) Assay for Cyclin D1 (CCND1) using HepaRG (AID 2283451).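 As to AC50: TaqMan qRT-PCR transcript level normalised to ACTB GAPDH and POLR2A housekeeping genes.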 As to conditions: mRNA level, 48 h; actives raise or lower the signal. On the procedure: LTEA_HepaRG is a cell based, multiplexed-readout assay that uses HepaRG, a human liver cell line, with measurements taken at 48 hours after chemical dosing on a 96-well plate.LTEA_HepaRG_CCND1 is one of 102 assay component(s) measured in the LTEA HepaRG cell culture assay. It is a marker of Cell proliferation, survival, death.Data from the assay component LTEA_HepaRG_CCND1 was analyzed into 1 endpoint. This assay endpoint, LTEA_HepaRG_CCND1, was analyzed with bidirectional fitting relative to DMSO as the negative control and baseline of activity. Using a type of inducible reporter, measures of mRNA induction for gain or loss-of-signal activity can be used to understand regulation of transcription factor activity. To generalize the intended target to other relatable targets, this assay endpoint is annotated to the cell cycle intended target family, where the subfamily is Cell proliferation, survival, death.
A total of 1060 chemcials from the ToxCast library were tested in eight-point concentration-response experiments. Cell culture and cytotoxicity assays were conducted at Thermo Fisher Scientific's Custom Services facility (Madison, WI). A single lot of human HepaRG cells (Thermo Fisher Scientific, Frederick, MD) was used for the cell culture experiments. 96-well format collagen type I coated plates of human HepaRG cells were prepared using established methods. Briefly, cryopreserved HepaRG cells were thawed, plated at a density of approximately 100,000 cells/well in HepaRG Thaw, Plate, and General Purpose media (HPRG770, Thermo Fisher Scientific), and incubated for 48 hours. 0.5% DMSO was selected as vehicle control to balance the requisite need of DMSO in HepaRG cultures to maintain differentiation (for example, baseline metabolism, proportions of hepatocytes vs. cholangiocytes), while enabling further hepatic receptor pathway activation (for example, PXR and CAR) in response to chemical exposure. 48 hours after plating, the culture medium was replaced with HepaRG Serum-Free Incudtion Media. Cells were exposed to each test chemical in duplicate and maintained in CO2 incubators for another 48 hours. Chemical plates were thawed to room temperature and 200x concentrations of treatment groups were prepared. 8-point conentration-reponse curves were made with the highest exposure at 100 uM, followed by half-log dilutions, all in 0.5% DMSO. Each test plate contained variouse controls, induction positive controls (1mM phenobarbital), cytotoxicity positive controls ([…] aflatoxin B1), vehicle controls (0.5% DMSO), and total lysis controls (0.5% DMSO). Cell morphology images were taken using an Essen IncuCyte FLR automated microscope, with six 96-well plates imaged in about 24 minutes. Images were captured and exported and JPEG files. Spent culture media was transfered to black-well plates for the LDH assay, and remaining media was sorted at -80 C for later use. Cells were treated with RLT buffer and frozen until shipped for gene expression analysis. Total RNA was isolated from the cell suspension in 75 uL of Buffer RLT (Qiagen, Germantown, MD 20874) by Quintiles/Expression Analysis (Durham, NC) using a custom isolation procedure. Total RNA from each plate well was transferred to a preamplification plate. Fluidigm's 96.96 Dynamic ArrayTM (Fluidigm, Amsterdam, the Netherlands) technology was used for gene expression analyses by quantitative reverse transcription polymerase chain reaction (qRT-PCR, performed by Quintiles/Expression Analysis, Durham, NC)89. Standard TaqManTM Assays (Applied Biosystems/ThermoFisher Scientific, Foster City, CA) were used to assess the expression of 93 genes selected based on their selectivity and sensitivity to important hepatic receptors known to be modulated by environmental chemicals; importance in human hepatocyte functionality; and hepatotoxicity. […]
For `O=C(O)c1cccc(C(=O)O)c1`, the result was inactive. As for `CC(C)c1nnc2ccc(-c3ocnc3-c3cc(F)ccc3F)cn12`, the compound was called inactive. The same measure, in the same setting: the value for `O=C(NO)C1(NS(=O)(=O)c2ccc(Oc3ccc(F)cc3)cc2)CCOCC1` was “inactive”.

For `NC(=O)N1c2ccccc2C=Cc2ccccc21`, the outcome was inactive. In the case of `NNC(=O)c1ccncc1`, the compound was classed as inactive.

`C[C@]12C=CC(=O)C=C1CC[C@H]1[C@@H]3C[C@@H](O)[C@](O)(C(=O)CO)[C@@]3(C)C[C@H](O)[C@@]12F`: the result was inactive. On the same count and under the same terms, the value for `OC[C@H]1O[C@@](CO)(O[C@H]2O[C@H](CO)[C@@H](O)[C@H](O)[C@H]2O)[C@@H](O)[C@@H]1O` was “inactive”. Same read-out and setting: the value for `OCCOCCOCCO` was “inactive”. For `NC(N)=O`, the compound was called inactive.

In the case of `COCc1nnc(-c2ccc[n+]([O-])c2)n1-c1c(Cl)c(Cl)cc2[nH]c(=O)c(=O)[nH]c12`, the compound was classed as inactive. The same measure, in the same setting: the value for `CCCc1ccccc1` was “inactive”. `OCc1ccccc1`: the result was inactive. As for `c1ccc2cc3ccccc3cc2c1`, the call was inactive. As to `Cc1ccc(S(=O)(=O)NC(=O)NN2CCCCCC2)cc1`, the compound was called inactive. Turning to `OC[C@H]1O[C@@H]2O[C@H]3[C@H](O)[C@@H](O)[C@@H](O[C@H]4[C@H](O)[C@@H](O)[C@@H](O[C@H]5[C@H](O)[C@@H](O)[C@@H](O[C@H]6[C@H](O)[C@@H](O)[C@@H](O[C@H]7[C@H](O)[C@@H](O)[C@@H](O[C@H]1[C@H](O)[C@H]2O)O[C@@H]7CO)O[C@@H]6CO)O[C@@H]5CO)O[C@@H]4CO)O[C@@H]3CO`, the outcome was inactive. Same read-out and setting: the result for `Cn1c(=O)c2[nH]cnc2n(C)c1=O` reads “inactive”; that for `CC1(C)C(=O)N(Cl)C(=O)N1Cl`, “inactive”; that for `CC(=O)c1ccccc1`, “inactive”.

Regarding `CCCCC(CC)C(=O)OCCOCCOCCOC(=O)C(CC)CCCC` (stereo not given), the compound was classed as inactive.

As to `C=CCc1cc(S(=O)(=O)c2ccc(O)c(CC=C)c2)ccc1O`, the AC50 is 88.2 µM (active). As for `CCCOc1ccc(S(=O)(=O)N2CCN(CC)CC2)cc1-c1nc2c(CC)n(Cc3ccccn3)nc2c(=O)[nH]1`, the result was inactive. The same measure, in the same setting: the value for `NC(=O)N(O)[C@@H]1COc2cc(OCc3ccccc3)ccc21` was “inactive”; that for `CCCCCOC(C)=O` was “inactive”; that for `C[C@@H](Oc1ccc(CNC(=O)c2cccnc2Oc2ccc3c(c2)OCO3)c(F)c1)C(=O)O` was “inactive”. Still for that read-out and setting: the result for `OCCNCCO` reads “inactive”; that for `Cc1nccn1-c1ccc(Sc2cccc(C3(C(N)=O)CCOCC3)c2)cc1`, “inactive”.

As to `CCCCN1C(=O)[C@@H]([C@H](O)C2CCCCC2)NC(=O)C12CCN(Cc1ccc(Oc3ccc(C(=O)O)cc3)cc1)CC2`, the AC50 was 50 µM (active). In the case of `CC[C@H](C)C(=O)O[C@H]1C[C@H](O)C=C2C=C[C@H](C)[C@H](CC[C@@H](O)C[C@@H](O)CC(=O)O)[C@H]21`, the outcome was inactive. With `CCCCCCCC/C=C\CCCCCCCC(=O)OC[C@@H](O)[C@H]1OC[C@H](O)[C@H]1O`, the compound was classed as inactive. Still for that read-out and setting: the result for `O=S(=O)(O)c1ccc(N=Nc2c(O)ccc3cc(S(=O)(=O)O)ccc23)cc1` reads “inactive”; that for `CCCCOC(=O)c1ccccc1`, “inactive”; that for `CCN(CC)C(=S)SSC(=S)N(CC)CC`, “inactive”. On the same count and under the same terms, the result for `CNC(C)=O` reads “inactive”; that for `CCc1cccc(CC)c1N`, “inactive”. For the compound `CC(C)C(=O)Nc1ccc([N+](=O)[O-])c(C(F)(F)F)c1`, the AC50 was 12.4 µM (active).

Regarding `CCc1ccc(O)c(C(C)(C)C)c1`, the outcome was inactive. The same measure, in the same setting: the value for `CCOc1ccc2[nH]cc(C(=O)NCc3ccccc3)c(=O)c2n1` was “inactive”; that for `O=S1(=O)CCCO1` was “inactive”. As for `COc1cc(C(C)C)c2c(c1)S(=O)(=O)N(COc1cc(=O)n3cccc(OCCN4CCCCC4)c3n1)C2=O`, the AC50 is 19.4 µM (active). Same read-out and setting: the result for `c1ccc(C(O[C@@H]2CCCN(CCc3ccc4c(c3)OCO4)C2)c2ccccc2)cc1` reads 50 µM (active).
